Source: PubChem BioAssay (Pan Lab, Icahn School of Medicine at Mount Sinai)
RBX1-CUL1 inh = inhibitors of human ROC1-CUL1 ubiquitin ligase activity; hit rate 0.6% among 140,000; inhibition, % at 10 µM; in vitro K48 di-Ub FRET, acceptor:donor ratio, 45 min; in the data active means inhibition above about 25%
An asterisk follows results filed as active. The full list was thinned out, with hits kept by preference.

SMILES	RBX1-CUL1 inh
CCN(CC)c1ccc(NC(=O)C(C)Oc2ccc(Cl)cc2Cl)cc1 (stereo not drawn)	6
COc1cc(/C=C2\SC(=S)N(/N=C/c3cc(OC)c(O)cc3Cl)C2=O)c(Cl)cc1O	46*
O=C(NNS(=O)(=O)c1ccccc1[N+](=O)[O-])c1ccc(Cl)c(Cl)c1	5
O=C(CCc1ccco1)N1CCOC(Cc2ccccc2Cl)C1 (stereo not drawn)	17
O=C1C(=C/C=C/c2ccccc2Cl)C(=O)N(c2ccccc2)C(=S)N1c1ccccc1	9
Cc1[nH][nH]c(=O)c1C(c1c(C)[nH][nH]c1=O)c1cn(C)c2ccccc12	26*
COc1cc(CNC(C)(C)C)ccc1OCC(O)CN1CCCC1 (stereo not drawn)	99*
CC(C)(C)C1CCc2c(sc(NC(=O)c3ccco3)c2C(=O)O)C1 (stereo not drawn)	39*
Cc1cc(C)c2c(c1)c(-c1ccccc1)c(-c1ccccc1)n2CC(O)Cn1nc(C)cc1C (stereo not drawn)	-1
CCCCC(=O)Nc1ccccc1NC(=O)C(C)C	-3
CCOC(=O)c1c(NC(=S)Nc2ccc(OC)cc2)sc2c1CCC(C(C)(C)C)C2 (stereo not drawn)	11
COc1cc(C=C2C(=O)NC(=S)NC2=O)c(Cl)cc1O	1
CCN1CCCC1CNCc1ccc(C)s1 (stereo not drawn)	6
N#CC1C(=N)Oc2n[nH]c(-c3ccccc3)c2C1c1cccc(OCc2ccc(Cl)cc2Cl)c1 (stereo not drawn)	11
CCOc1ccc(/C=c2/sc3n(c2=O)C(c2cc(OC)ccc2OC)C2=C(N=3)c3ccccc3CC2)cc1 (stereo not drawn)	7
C=CCOc1c(Br)cc(CNc2nccs2)cc1OCC	10
O=C1c2ccccc2-c2nc3nsnc3nc21	87*
COc1ccc(CC2C(=O)N=C(SCC(=O)c3ccc(OC)cc3)NC2=O)cc1 (stereo not drawn)	2
COc1ccc2c(c1)Cc1sc(NC(=O)c3cccc(F)c3)nc1-2	13
CCOC(=O)c1cc(-c2ccc([N+](=O)[O-])cc2)n(NC(=O)COc2ccccc2C)c1C	0
C=CCn1c(SCC(=O)Nc2cccc(C(F)(F)F)c2)nc2scc(-c3ccco3)c2c1=O	34*
Cc1ccc(Cl)cc1NC(=O)c1ccccc1F	9
CCc1cccc(C)c1NS(=O)(=O)c1ccc(C)cc1	-12
O=C1CC(=O)c2sc3nc(-c4cccs4)cc(-c4ccc(F)cc4)c3c2N1	26*
CC(C)N1C(=O)C(C=Nc2cc(Cl)c(Cl)cc2Cl)C(=O)N(Cc2ccco2)C1=O (stereo not drawn)	4
SMILES	RBX1-CUL1 inh
COc1cccc(OCc2cc(C(=O)N3CCCO3)n[nH]2)c1	-1
COC(=O)Cc1ccc2c(c1)Sc1ccc(CC(=O)OC)cc1N2C	0
O=C(CC1CCC(=O)N1)NCc1ccc2[nH]c3c(c2c1)CCCC3 (stereo not drawn)	4
CCN1C(=O)N=C(Cc2cc(Br)ccc2OCc2ccc(C(=O)O)cc2)C1=O	1
CCCCCSc1nnc2c(n1)OC(c1ccc(N(C)C)cc1)N(C(C)=O)c1ccccc1-2 (stereo not drawn)	-3
CCN=C1CC=CC=C(C(=O)/C=C/c2ccccc2OCC)C1=O	8
CCc1ccc(N=C2NC(=O)/C(=C\c3cc(Cl)c(OCC#N)c(OC)c3)S2)cc1	8
CN(Cc1ccc2ccccc2n1)C(=O)c1ccc(N2CCC(C(N)=O)CC2)nc1	14
O=C(NCc1cccnc1)C(=O)N/N=C\c1ccc(-c2cccc(Cl)c2)o1	0
CSC1=N/C(=C\c2ccc(OC3CCCC3)cc2)C(=O)S1	5
C=C(C)C1CC=C(C)/C(=N/NC(=O)c2ccc(-c3ccccc3)cc2)C1 (stereo not drawn)	-6
O=C(O)c1ccc(Nc2nc(Cl)nc(Cl)n2)cc1-c1c2ccc(=O)cc-2oc2cc(O)ccc12	106*
O=C1C=CC(=O)C(C(C=NCc2ccccc2)[N+](=O)[O-])=C1 (stereo not drawn)	97*
CN1C(=O)C(C(=O)/C=C/c2ccccc2)C(=O)N(C)C1=O	0
Cc1cccc(C)c1NS(=O)(=O)c1ccc2c(c1)[C@H]1C=CC[C@H]1[C@@H](c1ccc(Cl)cc1)N2	8
Cc1ccc(NC(=O)c2c(N)sc3c2CCCCC3)c(C)c1	65*
Cc1cc(/C=C2\C(=O)NC(=S)N(c3ccccc3F)C2=O)c(C)n1-c1ccc(C(=O)O)c(Cl)c1	86*
N=C(CC(=O)/C=C/c1ccco1)C(F)(F)F	9
OC1c2ccccc2CCc2sccc21 (stereo not drawn)	-2
COC(=O)C1C(=N)OC2=C(C(=O)CC(C)(C)C2)C1c1cccc(Cl)c1 (stereo not drawn)	-4
CC1=NN(C(C)C)c2nc3c(c(=O)n(CCC(C)C)c(=O)n3C)n2C1	-15
O=S(=O)(NC1CCCCC1)c1ccc(I)cc1	-2
O=C1C(=O)c2c(C(=O)c3ccccc3)coc2C=C1Br	104*
O=C1N(Cc2cccc(Cl)c2)C[C@@H]2C[C@@H](c3ccc(F)c(F)c3)N3CCC[C@@]123	5
O=c1/c(=C/c2ccc(N3CCOCC3)o2)sc2n1C(c1ccc(F)cc1)C1=C(N=2)c2ccccc2CC1 (stereo not drawn)	0
SMILES	RBX1-CUL1 inh
CC(C)C(=O)N1CCN(c2c(N)cccc2Cl)CC1	7
O=C(O)CCCCCN1C(=O)c2ccc3c4c(ccc(c24)C1=O)C(=O)N(CCCCCC(=O)O)C3=O	7
Cc1ccc(NC(=O)CSc2nnc(Cc3ccccc3)n2C)cc1C	-2
CCOC(=O)c1c2c(n(Cc3ccccc3)c1C)C(=O)c1ccc(Br)cc1-2	2
COc1cc(CNCCSC)ccc1OCC(O)CN1CCCCCC1 (stereo not drawn)	4
Cc1ccc(NC(=O)CSc2nnc(Cc3ccccc3)o2)cc1C	11
Cc1ccc(F)cc1CNC(=O)C1CCC(=O)N(Cc2cccc(F)c2)C1 (stereo not drawn)	-2
O=C(O)COc1ccc(CC2=NC(=S)NC2=O)cc1	7
O=C(Cn1nnc2ccccc21)N/N=C/c1ccc(O)cc1O	-1
Cn1c(Sc2ccc([N+](=O)[O-])cc2[N+](=O)[O-])nc2ccccc21	8
CCOC(=O)C1=C(C)N=c2s/c(=C/c3ccc(I)cc3)c(=O)n2C1c1ccc2c(c1)OCO2 (stereo not drawn)	-8
N#CC1=c2s/c(=C\c3ccccc3C(F)(F)F)c(=O)n2C(=N)C(C#N)C1c1ccccc1C(F)(F)F (stereo not drawn)	4
Cc1cccc(N2NC(=O)/C(=C/c3ccc(-c4ccc(Cl)c(C(=O)O)c4)o3)C2=O)c1	3
CC1=NN(c2ccc(C(=O)O)cc2)C(=O)/C1=C/c1cc(Br)ccc1OCc1ccccc1	-1
O=C1c2cc(Cl)ccc2OCC1Br (stereo not drawn)	-6
O=S(=O)(c1c(F)c(F)c(F)c(F)c1F)C(F)F	103*
CCN1CC=C2C(C1)C(c1ccc(F)cc1)C(C#N)C(=N)C2(C#N)C#N (stereo not drawn)	3
C[N+]1(C)CCC(C2c3ccccc3CSc3sccc32)CC1 (stereo not drawn)	-3
Cc1ccc(NC(=O)c2cccc3c2C(=O)c2ccccc2-3)cc1	2
Cc1ccc2c(c1)C(=O)C(C(c1ccc(N(C)C)cc1)C1C(=O)Oc3ccc(C)cc3C1=O)C(=O)O2 (stereo not drawn)	-6
CCOC(=O)c1cc2c([nH]c1=O)CC(c1ccc(F)cc1)CC2=O (stereo not drawn)	9
Cc1ccc(OCCCOc2ccccc2/C=C2\C(=O)NN(c3ccccc3)C2=O)cc1	36*
CCN1CCN(C/C=C/COc2ccc(OC)cc2)CC1	-1
Cn1c(C(F)(F)F)cc(=O)n(-c2ccc3c(Cl)nn(S(=O)(=O)Cc4ccccc4)c3c2)c1=O	3
